According to PubChem BioAssay (NCATS):
Records with an inconclusive call do not appear. The source made the active and inactive calls. Unless noted, calls follow the shape of the dose curve; as a rule, active = well fitted curve in the direction sought with a large enough effect; inconclusive = small, poorly fitted or top-dose-only effect, or another doubt; inactive = no such curve, though single readings can be large; an effect the other way counts as inactive or inconclusive.

Legend:
[1] = target: ATP-dependent 6-phosphofructokinase (Trypanosoma brucei brucei) (UniProt O15648); test: qHTS Assay to Find Inhibitors of T. brucei phosphofructokinase: hit validation (AID 492961);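 also: luminescence reports ADP formed as PFK phosphorylates fructose-6-phosphate with ATP; % is scaled to controls: 0 for no effect and ±100 for the full control effect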
ATP-dependent 6-phosphofructokinase (Trypanosoma brucei brucei), sequence (O15648 whole entry, looked up): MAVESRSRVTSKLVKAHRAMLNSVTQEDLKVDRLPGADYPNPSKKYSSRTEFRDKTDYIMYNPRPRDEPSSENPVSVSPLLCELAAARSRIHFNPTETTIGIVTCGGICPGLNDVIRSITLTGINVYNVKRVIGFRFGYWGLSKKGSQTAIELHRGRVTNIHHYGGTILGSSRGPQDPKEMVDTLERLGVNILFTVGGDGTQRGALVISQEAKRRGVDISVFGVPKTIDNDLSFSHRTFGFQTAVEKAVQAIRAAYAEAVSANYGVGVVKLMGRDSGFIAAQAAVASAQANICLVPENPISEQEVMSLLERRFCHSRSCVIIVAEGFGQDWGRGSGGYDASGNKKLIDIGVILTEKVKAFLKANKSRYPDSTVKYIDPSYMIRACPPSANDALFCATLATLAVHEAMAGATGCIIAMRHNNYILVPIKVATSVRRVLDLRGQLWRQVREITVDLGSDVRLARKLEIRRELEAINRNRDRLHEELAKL
How it was run: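 ADP-Glo luminescence read-out of ADP formed by 1.25 nM PFK from 0.1 mM ATP and 0.5 mM F6P (TEA pH 8.0, 45 min, RT). Compounds titrated; activity normalized to no-enzyme and full-enzyme controls.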

[2] = target: Ubiquitin carboxyl-terminal hydrolase 1 (Homo sapiens) (UniProt O94782); test: Inhibitors of USP1/UAF1: Pilot qHTS (AID 504865);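 also: rhodamine fluorescence freed from ubiquitin-rhodamine substrate followed over time; top concentration of the series differs between compounds; % is scaled to controls: 0 for no effect and ±100 for the full control effect; nearly all actives have a fitted effect of over 35% in size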
Ubiquitin carboxyl-terminal hydrolase 1 (Homo sapiens), sequence (O94782 whole entry, looked up): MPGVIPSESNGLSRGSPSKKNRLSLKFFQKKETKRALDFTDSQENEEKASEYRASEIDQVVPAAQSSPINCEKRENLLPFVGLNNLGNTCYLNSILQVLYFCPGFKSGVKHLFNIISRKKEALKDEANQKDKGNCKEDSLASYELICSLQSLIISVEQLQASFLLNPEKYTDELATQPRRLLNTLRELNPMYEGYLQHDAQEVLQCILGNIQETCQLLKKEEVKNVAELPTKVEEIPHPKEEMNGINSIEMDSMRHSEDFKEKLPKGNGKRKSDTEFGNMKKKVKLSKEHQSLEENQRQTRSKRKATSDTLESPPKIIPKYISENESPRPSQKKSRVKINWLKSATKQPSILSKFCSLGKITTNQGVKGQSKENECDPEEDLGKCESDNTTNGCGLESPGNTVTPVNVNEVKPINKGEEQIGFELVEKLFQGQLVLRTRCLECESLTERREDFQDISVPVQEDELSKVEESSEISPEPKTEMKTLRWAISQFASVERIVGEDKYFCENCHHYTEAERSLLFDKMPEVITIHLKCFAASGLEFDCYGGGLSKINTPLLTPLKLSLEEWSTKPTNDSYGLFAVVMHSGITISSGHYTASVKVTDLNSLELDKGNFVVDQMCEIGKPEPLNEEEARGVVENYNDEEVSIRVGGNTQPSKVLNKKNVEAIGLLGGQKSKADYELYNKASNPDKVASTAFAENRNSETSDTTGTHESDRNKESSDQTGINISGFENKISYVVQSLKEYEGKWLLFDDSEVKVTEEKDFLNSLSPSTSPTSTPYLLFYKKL
How it was run: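 Enzyme-free wells gave the negative control, while test wells held 1nM USP1/UAF1 preincubated with compound for 15 min at room temperature. Ub-Rho at 150nM final started the reaction, and fluorescence at 480/540 nm was recorded kinetically.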

[3] = target: Luciferin 4-monooxygenase (Photinus pyralis) (UniProt P08659); test: Biochemical firefly luciferase enzyme assay for NPC (AID 624030);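 also: purified P. pyralis luciferase at 10 nM with luciferin and ATP substrate; 0% = DMSO and -100% = full luciferase inhibition by PTC124 control; nearly all actives have a fitted effect of over 70% in size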
Luciferin 4-monooxygenase (Photinus pyralis), sequence (P08659 whole entry, looked up): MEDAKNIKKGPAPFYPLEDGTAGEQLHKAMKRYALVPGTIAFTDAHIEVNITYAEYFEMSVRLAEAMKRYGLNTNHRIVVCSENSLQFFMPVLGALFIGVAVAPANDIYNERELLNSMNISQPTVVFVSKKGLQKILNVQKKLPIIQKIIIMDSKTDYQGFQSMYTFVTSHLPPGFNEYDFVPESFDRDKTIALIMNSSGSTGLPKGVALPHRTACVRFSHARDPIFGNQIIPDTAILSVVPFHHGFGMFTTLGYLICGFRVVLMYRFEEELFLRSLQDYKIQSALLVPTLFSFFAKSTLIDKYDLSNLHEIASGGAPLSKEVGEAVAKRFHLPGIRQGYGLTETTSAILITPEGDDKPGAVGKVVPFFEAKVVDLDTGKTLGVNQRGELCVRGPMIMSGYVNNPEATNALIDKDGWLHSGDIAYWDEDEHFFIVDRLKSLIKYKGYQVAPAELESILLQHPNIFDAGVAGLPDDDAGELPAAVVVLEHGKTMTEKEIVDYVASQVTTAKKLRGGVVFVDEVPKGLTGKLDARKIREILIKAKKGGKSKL
How it was run: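 Direct inhibition of firefly luciferase enzyme (10 nM final, 50 mM Tris Acetate) assessed by luminescence within 5 minutes. Percent activity scaled between DMSO and PTC124 positive control, with concentration-effect curves classified by fit quality and response.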

[4] = S16 Schwann cell viability assay (CellTiter-Glo assay) (AID 624031);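 also: cellular ATP luminescence as a viability measure; plate controls were DMSO-treated cells for no effect and cell-free wells for full effect; nearly all actives have a fitted effect of over 70% in size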
How it was run: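 This viability control uses native rat S16 Schwann cells grown in DMEM plus 10% FBS. After a 24 h compound treatment at 37 °C, CellTiter-Glo luminescence reports ATP content, scaled against DMSO-treated and cell-free wells.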

[5] = S16 Schwann cell PMP22 intronic element firefly luciferase assay (AID 624032);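 also: plate controls were DMSO for no effect and PTC124 positive control mean for full effect; nearly all actives have a fitted effect of over 30% in size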
How it was run: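 Luciferase reporter of PMP22 intronic-element expression in stably transfected S16 rat Schwann cells, read by ONE-Glo luminescence after 24 h compound exposure at 37 C. Activity scaled between DMSO (0%) and positive-control PTC124; concentration-effect curves quality-classified.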

[6] = Primary qHTS for inhibitors of SARS-S pseudo-typed particle cell entry (AID 1479145; calls by dose curve; also: % is scaled to controls: 0 for no effect and ±100 for the full control effect; nearly all actives have a fitted effect of over 45% in size); details: outcome: dose series up to 57.1 µM unless noted
[7] = Primary qHTS for Huh7 cytotoxicity: counterscreen for inhibitors of MERS-S pseudotyped particle cell entry (AID 1479147; calls by dose curve; also: % is scaled to controls: 0 for no effect and ±100 for the full control effect); details: outcome: dose series up to 57.1 µM unless noted
[8] = Primary qHTS for inhibitors of MERS-S pseudo-typed particle cell entry (AID 1479149; calls by dose curve; also: nearly all actives have a fitted effect of over 60% in size); details: outcome: dose series up to 57.1 µM unless noted
[9] = Primary qHTS for Vero E6 cytotoxicity: counterscreen for inhibitors of SARS-S pseudo-typed particle cell entry (AID 1479150; calls by dose curve); details: outcome: dose series up to 57.1 µM unless noted
[10] = target: Cytochrome P450 2D6 (Homo sapiens) (UniProt P10635); test: Cytochrome P450 family 2 subfamily D member 6 (CYP2D6) small molecule antagonists: luciferase biochemical (cell-free) qHTS assay (AID 1645840; active = well fitted curve in the direction sought with a large enough effect in the repeat runs; an effect the other way counts as inactive or inconclusive; also: % is scaled to controls: 0 for no effect and ±100 for the full control effect; nearly all actives have a fitted effect of over 55% in size)
Cytochrome P450 2D6 (Homo sapiens), sequence (P10635 whole entry, looked up): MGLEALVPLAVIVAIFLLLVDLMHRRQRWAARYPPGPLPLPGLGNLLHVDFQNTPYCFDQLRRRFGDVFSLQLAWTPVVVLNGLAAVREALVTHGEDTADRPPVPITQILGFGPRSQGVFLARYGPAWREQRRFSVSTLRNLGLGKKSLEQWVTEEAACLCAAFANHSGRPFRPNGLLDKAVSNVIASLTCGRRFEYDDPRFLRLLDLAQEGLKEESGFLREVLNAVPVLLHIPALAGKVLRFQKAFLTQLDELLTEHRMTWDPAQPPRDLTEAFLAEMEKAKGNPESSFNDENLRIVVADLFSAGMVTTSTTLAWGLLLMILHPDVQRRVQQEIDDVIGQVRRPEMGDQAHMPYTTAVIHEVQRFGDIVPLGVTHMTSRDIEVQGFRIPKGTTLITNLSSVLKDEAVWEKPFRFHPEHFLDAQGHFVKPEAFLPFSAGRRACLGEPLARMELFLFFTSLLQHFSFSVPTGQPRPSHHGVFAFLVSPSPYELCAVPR
How it was run: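 P450-Glo luminescent screen: recombinant CYP2D6 enzyme–proluciferin substrate mix preincubated with compound 10 min at room temperature, then NADPH regeneration added for 1 h at room temperature. Detection reagent added for 20 min; luciferin light read as relative luminescence units.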

[11] = target: Cytochrome P450 2C9 (Homo sapiens) (UniProt P11712); test: Cytochrome P450 family 2 subfamily C member 9 (CYP2C9) small molecule antagonists: luciferase biochemical (cell-free) qHTS assay (AID 1645842; active = well fitted curve in the direction sought with a large enough effect in the repeat runs; an effect the other way counts as inactive or inconclusive; also: % is scaled to controls: 0 for no effect and ±100 for the full control effect; nearly all actives have a fitted effect of over 55% in size)
Cytochrome P450 2C9 (Homo sapiens), sequence (P11712 whole entry, looked up): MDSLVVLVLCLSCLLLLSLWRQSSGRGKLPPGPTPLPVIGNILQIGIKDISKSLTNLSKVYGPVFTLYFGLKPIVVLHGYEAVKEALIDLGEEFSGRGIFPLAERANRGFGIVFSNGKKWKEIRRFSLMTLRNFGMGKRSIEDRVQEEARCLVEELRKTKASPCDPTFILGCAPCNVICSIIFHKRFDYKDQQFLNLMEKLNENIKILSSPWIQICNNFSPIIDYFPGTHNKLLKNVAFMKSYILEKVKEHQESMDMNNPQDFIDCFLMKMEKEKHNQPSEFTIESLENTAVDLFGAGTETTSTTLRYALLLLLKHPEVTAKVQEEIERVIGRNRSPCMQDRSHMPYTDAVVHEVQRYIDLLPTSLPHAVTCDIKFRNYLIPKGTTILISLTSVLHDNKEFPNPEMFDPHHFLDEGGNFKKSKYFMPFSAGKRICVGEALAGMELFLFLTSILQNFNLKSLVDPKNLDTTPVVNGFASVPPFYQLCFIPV
How it was run: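 Luminescence, after 20 min with luciferin detection reagent, reflected CYP2C9 turnover during a 1 h NADPH-driven reaction at 37C. Enzyme-substrate mix contained 0.4% bovine serum albumin and was preincubated with compound 10 min at room temperature.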

[12] = target: Glutathione peroxidase 1 (Homo sapiens) (UniProt P07203); test: Primary qHTS Assay for Inhibitors of Recombinant Selenoprotein Glutathione Peroxidase 1 (GPX1) (AID 1845191); also: % is scaled to controls: 0 for no effect and ±100 for the full control effect; nearly all actives have a fitted effect of over 65% in size
Glutathione peroxidase 1 (Homo sapiens), sequence (P07203 whole entry, looked up): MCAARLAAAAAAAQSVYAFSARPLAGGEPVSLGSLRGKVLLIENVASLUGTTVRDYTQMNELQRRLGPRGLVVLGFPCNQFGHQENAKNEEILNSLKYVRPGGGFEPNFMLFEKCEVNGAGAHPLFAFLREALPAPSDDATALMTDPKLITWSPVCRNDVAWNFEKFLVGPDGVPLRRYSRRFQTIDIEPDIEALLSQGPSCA
How it was run: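 10 nM GPX1 + cpd, 30 min RT; start w/ 1 mM GSH, 0.5 mM cumene hydroperoxide, 0.5 mM NADPH, 100 nM GR, 0.01% BSA; buffer 50 mM Tris-HCl pH 7.5, 2 mM EDTA, 150 mM NaCl; Fl 340/450, 0 & 15 min.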

[13] = target: Phospholipid hydroperoxide glutathione peroxidase GPX4 (Homo sapiens) (UniProt P36969); test: Primary qHTS Assay for Inhibitors of Recombinant Selenoprotein Glutathione Peroxidase 4 (GPX4) (AID 1845192); also: % is scaled to controls: 0 for no effect and ±100 for the full control effect; nearly all actives have a fitted effect of over 65% in size
Phospholipid hydroperoxide glutathione peroxidase GPX4 (Homo sapiens), sequence (P36969 whole entry, looked up): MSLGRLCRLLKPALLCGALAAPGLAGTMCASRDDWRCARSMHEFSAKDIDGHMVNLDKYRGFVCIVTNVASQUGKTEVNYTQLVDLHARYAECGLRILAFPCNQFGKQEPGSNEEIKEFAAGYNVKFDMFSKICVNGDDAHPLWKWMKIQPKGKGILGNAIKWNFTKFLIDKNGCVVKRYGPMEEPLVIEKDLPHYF
How it was run: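 NADPH consumption, followed by fluorescence at 340/450 nm between 0 and 15 min, reports GPX4 activity via coupled glutathione reductase (100 nM). Enzyme 200 nM was pre-exposed to compound 30 min; 0.5 mM cumene hydroperoxide and 1 mM GSH served as substrates.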

[14] = qHTS profiling for inhibitors of Plasmodium falciparum proliferation (AID 504749);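 also: 0% = DMSO vehicle and full inhibition = artemisinin control; nearly all actives have a fitted effect of over 60% in size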; details: P. falciparum in erythrocytes, SYBR Green DNA, 72 h, at 28.7 µM (top of the series)
How it was run: (§1)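 Infected RBCs, 0.3% parasitemia/2.5% Hct final; cpd 72 h, 37 C, 5% CO2; lysis buffer with saponin/triton/SYBR Green I, o/n RT dark; FI 485/535; norm. to artemisinin (0.29 uM) and DMSO.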

3D7 = test: as above; details: P. falciparum in erythrocytes, SYBR Green DNA, 72 h; series mostly up to 28.7 µM
How it was run: as §1

7G8 = test: as above; details: P. falciparum in erythrocytes, SYBR Green DNA, 72 h; series mostly up to 12.8 µM
How it was run: as §1

AA1029 = test: as above; details: P. falciparum in erythrocytes, SYBR Green DNA, 72 h; series mostly up to 28.7 µM
How it was run: as §1

AS120 = test: as above; details: P. falciparum in erythrocytes, SYBR Green DNA, 72 h; series mostly up to 28.7 µM
How it was run: as §1

ATS189 = test: as above; details: P. falciparum in erythrocytes, SYBR Green DNA, 72 h; series mostly up to 28.7 µM
How it was run: as §1

ATS95 = test: as above; details: P. falciparum in erythrocytes, SYBR Green DNA, 72 h; series mostly up to 28.7 µM
How it was run: as §1

C2A = test: as above; details: P. falciparum in erythrocytes, SYBR Green DNA, 72 h; series mostly up to 28.7 µM
How it was run: as §1

CP185 = test: as above; details: P. falciparum in erythrocytes, SYBR Green DNA, 72 h; series mostly up to 28.7 µM
How it was run: as §1

CP191 = test: as above; details: P. falciparum in erythrocytes, SYBR Green DNA, 72 h; series mostly up to 28.7 µM
How it was run: as §1

CP192 = test: as above; details: P. falciparum in erythrocytes, SYBR Green DNA, 72 h; series mostly up to 28.7 µM
How it was run: as §1

CP194 = test: as above; details: P. falciparum in erythrocytes, SYBR Green DNA, 72 h; series mostly up to 28.7 µM
How it was run: as §1

CP201 = test: as above; details: P. falciparum in erythrocytes, SYBR Green DNA, 72 h; series mostly up to 28.7 µM
How it was run: as §1

CP203 = test: as above; details: P. falciparum in erythrocytes, SYBR Green DNA, 72 h; series mostly up to 28.7 µM
How it was run: as §1

CP211 = test: as above; details: P. falciparum in erythrocytes, SYBR Green DNA, 72 h; series mostly up to 28.7 µM
How it was run: as §1

CP215 = test: as above; details: P. falciparum in erythrocytes, SYBR Green DNA, 72 h; series mostly up to 28.7 µM
How it was run: as §1

CP217 = test: as above; details: P. falciparum in erythrocytes, SYBR Green DNA, 72 h; series mostly up to 28.7 µM
How it was run: as §1

CP237 = test: as above; details: P. falciparum in erythrocytes, SYBR Green DNA, 72 h; series mostly up to 28.7 µM
How it was run: as §1

CP238 = test: as above; details: P. falciparum in erythrocytes, SYBR Green DNA, 72 h; series mostly up to 28.7 µM
How it was run: as §1

CP247 = test: as above; details: P. falciparum in erythrocytes, SYBR Green DNA, 72 h; series mostly up to 28.7 µM
How it was run: as §1

CP250 = test: as above; details: P. falciparum in erythrocytes, SYBR Green DNA, 72 h; series mostly up to 12.8 µM
How it was run: as §1

CP252 = test: as above; details: P. falciparum in erythrocytes, SYBR Green DNA, 72 h; series mostly up to 12.8 µM
How it was run: as §1

CNC(C)[C@@H](O)c1ccc(O)cc1 (stereo partly specified)
inactive: Potency [1] | Potency [2] | Potency [3] | Potency [4] | Potency [5] | Potency [6] | Potency [7] | Potency [8] | Potency [9] | Potency [10] | Potency [11] | Potency [12] | Potency [13] | activity, negative = inhibition ([14]; parasite line A) 1.09% | activity, negative = inhibition ([14]; parasite line B) 3.21% | Potency (3D7) | Potency (7G8) | Potency (AA1029) | Potency (AS120) | Potency (ATS189) | Potency (ATS95) | Potency (C2A) | Potency (CP185) | Potency (CP191) | Potency (CP192) | Potency (CP194) | Potency (CP201) | Potency (CP203) | Potency (CP211) | Potency (CP215) | Potency (CP217) | Potency (CP237) | Potency (CP238) | Potency (CP247) | Potency (CP250) | Potency (CP252)
